Results as given in PubChem BioAssay (NCATS).
Records with an inconclusive call do not appear. Activity calls are given as the source filed them. Calls come from the whole dose curve; as a rule, active = well fitted curve in the direction sought with a large enough effect; inconclusive = small, poorly fitted or top-dose-only effect, or another doubt; inactive = no such curve, though single readings can be large; an effect the other way counts as inactive or inconclusive.

How the values were obtained:
[1] = Quantitative High-Throughput drug screen in 47 multiple myeloma cell lines against the NCATS MIPE library collection: KMS20_JCRB cell viability assay (AID 1918973); note: nearly all actives have a fitted effect of over 45% in size
How it was run: (§1)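 CellTiter-Glo luminescence (ATP) after 48 h compound exposure, 37C/5% CO2; 500 cells/well; MIPE 4.0 approved/investigational drugs pinned in; DMSO = 100%, media only = 0% viability.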

[2] = Quantitative High-Throughput drug screen in 47 multiple myeloma cell lines against the NCATS MIPE library collection: KMS21BM_JCRB cell viability assay (AID 1918974); settings: ATP luminescence, 48 h; viability: at 45.8 µM (top of the series) unless noted
How it was run: as §1

[3] = Quantitative High-Throughput drug screen in 47 multiple myeloma cell lines against the NCATS MIPE library collection: KMS26_JCRB cell viability assay (AID 1918975); note: nearly all actives have a fitted effect of over 45% in size
How it was run: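 qHTS of the MIPE 4.0 collection: 500 myeloma cells/well, 48 h drug exposure at 37C in 5% CO2, then CellTiter-Glo for 5 min at room temperature before luminescence reading.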

[4] = Quantitative High-Throughput drug screen in 47 multiple myeloma cell lines against the NCATS MIPE library collection: MMM1_PLB cell viability assay (AID 1918976); note: nearly all actives have a fitted effect of over 35% in size
How it was run: (§2)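 ATP-based CellTiter-Glo luminescence after 48 h drug exposure (37 °C, 5% CO2) of 500 myeloma cells per well. DMSO-only wells set 100% viability, media-only wells 0%; MIPE 4.0 library added by pin tool.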

[5] = Quantitative High-Throughput drug screen in 47 multiple myeloma cell lines against the NCATS MIPE library collection: MOLP8_DSMZ cell viability assay (AID 1918977); note: nearly all actives have a fitted effect of over 45% in size
How it was run: as §2

[6] = Quantitative High-Throughput drug screen in 47 multiple myeloma cell lines against the NCATS MIPE library collection: NCIH929_DSMZ cell viability assay (AID 1918978); note: nearly all actives have a fitted effect of over 35% in size
How it was run: as §2

[7] = Quantitative High-Throughput drug screen in 47 multiple myeloma cell lines against the NCATS MIPE library collection: OCIMY1_PLB cell viability assay (AID 1918979); note: nearly all actives have a fitted effect of over 35% in size
How it was run: as §2

[8] = Quantitative High-Throughput drug screen in 47 multiple myeloma cell lines against the NCATS MIPE library collection: MM1S_ATCC cell viability assay (AID 1918980); note: nearly all actives have a fitted effect of over 45% in size
How it was run: as §2

[9] = Quantitative High-Throughput drug screen in 47 multiple myeloma cell lines against the NCATS MIPE library collection: MM1R_ATCC cell viability assay (AID 1918981); note: nearly all actives have a fitted effect of over 35% in size
How it was run: as §2

[10] = Quantitative High-Throughput drug screen in 47 multiple myeloma cell lines against the NCATS MIPE library collection: LP1_DSMZ cell viability assay (AID 1918982); note: nearly all actives have a fitted effect of over 35% in size
How it was run: as §2

[11] = Quantitative High-Throughput drug screen in 47 multiple myeloma cell lines against the NCATS MIPE library collection: KMS28PE_JCRB cell viability assay (AID 1918983); note: nearly all actives have a fitted effect of over 35% in size
How it was run: as §2

[12] = Quantitative High-Throughput drug screen in 47 multiple myeloma cell lines against the NCATS MIPE library collection: KMS34_JCRB cell viability assay (AID 1918985); note: nearly all actives have a fitted effect of over 40% in size
How it was run: as §2

[13] = Quantitative High-Throughput drug screen in 47 multiple myeloma cell lines against the NCATS MIPE library collection: OCIMY7_PLB cell viability assay (AID 1918987); note: nearly all actives have a fitted effect of over 65% in size
How it was run: as §2

[14] = Quantitative High-Throughput drug screen in 47 multiple myeloma cell lines against the NCATS MIPE library collection: OCIMY5_PLB cell viability assay (AID 1918988); note: nearly all actives have a fitted effect of over 65% in size
How it was run: as §2

[15] = Quantitative High-Throughput drug screen in 47 multiple myeloma cell lines against the NCATS MIPE library collection: OPM1_PLB cell viability assay (AID 1918989); note: nearly all actives have a fitted effect of over 40% in size
How it was run: as §2

[16] = Quantitative High-Throughput drug screen in 47 multiple myeloma cell lines against the NCATS MIPE library collection: SKMM1_PLB cell viability assay (AID 1919863); settings: SKMM1 myeloma viability, CellTiter-Glo ATP, 48 h; viability: hits give low values; note: nearly all actives have a fitted effect of over 35% in size
How it was run: as §2

[17] = Quantitative High-Throughput drug screen in 47 multiple myeloma cell lines against the NCATS MIPE library collection: U266_ATCC cell viability assay (AID 1919864); note: nearly all actives have a fitted effect of over 35% in size
How it was run: as §2

[18] = Quantitative High-Throughput drug screen in 47 multiple myeloma cell lines against the NCATS MIPE library collection: L363_DSMZ cell viability assay (AID 1918984); note: nearly all actives have a fitted effect of over 40% in size
How it was run: as §2

[19] = Quantitative High-Throughput drug screen in 47 multiple myeloma cell lines against the NCATS MIPE library collection: XG1_PLB cell viability assay (AID 1919866); note: nearly all actives have a fitted effect of over 35% in size
How it was run: as §2

[20] = Quantitative High-Throughput drug screen in 47 multiple myeloma cell lines against the NCATS MIPE library collection: XG6_PLB cell viability assay (AID 1919865); note: nearly all actives have a fitted effect of over 40% in size
How it was run: as §2
Potency is the fitted concentration of half-maximal effect.

CCC1=C[C@@H]2CN(C1)Cc1c([nH]c3ccccc13)[C@@](C(=O)OC)(c1cc3c(cc1OC)N(C)[C@@H]1[C@@](O)(C(=O)OC)[C@H](OC(C)=O)[C@]4(CC)C=CCN5CC[C@]31[C@@H]54)C2
active: Potency [1] 23.5 nM | Potency [2] 33.2 nM | Potency [3] 2960 nM | Potency [4] 1870 nM | Potency [5] 33.2 nM | Potency [6] 2090 nM | Potency [7] 2090 nM | Potency [8] 372 nM | Potency [9] 187 nM | Potency [10] 33.2 nM | Potency [11] 20.9 nM | Potency [12] 16.6 nM | Potency [13] 166 nM | Potency [14] 6.6 nM | Potency [15] 26.4 nM | Potency [16] 23.5 nM | Potency [17] 14800 nM

C=CCn1c(=O)c2cnc(Nc3ccc(N4CCN(C)CC4)cc3)nc2n1-c1cccc(C(C)(C)O)n1
active: Potency [1] 8330 nM | Potency [2] 9350 nM | Potency [6] 7430 nM | Potency [11] 590 nM | Potency [18] 83.3 nM | Potency [12] 14.8 nM | Potency [14] 332 nM | Potency [15] 590 nM | Potency [16] 469 nM | Potency [19] 166 nM
inactive: Potency [4]

COc1cc2c(NC3CCN(C(C)C)CC3)nc(C3CCCCC3)nc2cc1OCCCN1CCCC1
active: Potency [1] 2350 nM | Potency [3] 6620 nM | Potency [4] 6620 nM | Potency [5] 7430 nM | Potency [6] 5260 nM | Potency [7] 7430 nM | Potency [8] 4180 nM | Potency [9] 6620 nM | Potency [10] 5260 nM | Potency [11] 16600 nM | Potency [18] 5260 nM | Potency [12] 5260 nM | Potency [13] 16600 nM | Potency [14] 6620 nM | Potency [15] 3320 nM | Potency [16] 11800 nM | Potency [17] 2960 nM | Potency [20] 2640 nM | Potency [19] 4690 nM

Cn1c2ccccc2c2c3c(c4c5ccccc5n(CCC#N)c4c21)CNC3=O
active: Potency [1] 1480 nM | Potency [3] 14800 nM | Potency [4] 10500 nM | Potency [5] 10500 nM | Potency [6] 1870 nM | Potency [7] 14800 nM | Potency [8] 2090 nM | Potency [9] 1660 nM | Potency [10] 14800 nM | Potency [11] 14800 nM | Potency [18] 209 nM | Potency [12] 3720 nM | Potency [13] 590 nM | Potency [14] 5900 nM | Potency [15] 296 nM | Potency [16] 8330 nM | Potency [17] 4690 nM | Potency [20] 526 nM | Potency [19] 2350 nM

CC(C)(C)OC(=O)Nc1ccc(-c2cc(C(=O)NCCCCCCC(=O)NO)no2)cc1
active: Potency [1] 2640 nM | Potency [2] 935 nM | Potency [3] 3720 nM | Potency [6] 1660 nM | Potency [8] 2350 nM | Potency [9] 1870 nM | Potency [11] 2350 nM | Potency [18] 469 nM | Potency [12] 2350 nM | Potency [13] 1320 nM | Potency [14] 1870 nM | Potency [15] 1870 nM | Potency [16] 2090 nM | Potency [17] 2960 nM | Potency [20] 3720 nM | Potency [19] 1870 nM

COc1cc(Nc2ncc(F)c(Nc3ccc4c(n3)N(COP(=O)(O)O)C(=O)C(C)(C)O4)n2)cc(OC)c1OC
active: Potency [1] 1660 nM | Potency [2] 743 nM | Potency [8] 20900 nM | Potency [18] 2350 nM | Potency [13] 1870 nM | Potency [14] 26400 nM | Potency [15] 1870 nM | Potency [20] 1480 nM | Potency [19] 662 nM

Nc1ccccc1NC(=O)c1ccc(CNc2nccc(-c3cccnc3)n2)cc1
active: Potency [1] 743 nM | Potency [2] 662 nM | Potency [3] 1320 nM | Potency [5] 1180 nM | Potency [6] 1180 nM | Potency [7] 3320 nM | Potency [9] 743 nM | Potency [10] 2090 nM | Potency [18] 1180 nM | Potency [12] 935 nM | Potency [13] 526 nM | Potency [14] 833 nM | Potency [15] 264 nM | Potency [16] 1660 nM | Potency [17] 1660 nM | Potency [20] 2640 nM | Potency [19] 1180 nM

Cc1c(C)n(Cc2ccc(-c3ccccc3C(=O)O)cc2)c2ccc(C(=O)N[C@@H](C)c3ccc([N+](=O)[O-])cc3)cc12
active: Potency [1] 11800 nM | Potency [2] 148 nM | Potency [6] 26400 nM | Potency [8] 5260 nM | Potency [18] 93.5 nM
inactive: Potency [10] | Potency [11] | viability [16] 123%

C#Cc1cccc(Nc2ncnc3cc(OC)c(OCCCCCCC(=O)NO)cc23)c1
active: Potency [1] 83.3 nM | Potency [3] 105 nM | Potency [4] 418 nM | Potency [5] 166 nM | Potency [6] 93.5 nM | Potency [7] 1050 nM | Potency [8] 23.5 nM | Potency [9] 166 nM | Potency [10] 743 nM | Potency [11] 118 nM | Potency [18] 52.6 nM | Potency [12] 1050 nM | Potency [13] 148 nM | Potency [14] 5.3 nM | Potency [15] 264 nM | Potency [16] 418 nM | Potency [17] 105 nM | Potency [19] 74.3 nM

OCCCNc1cc(-c2ccnc(Nc3cccc(Cl)c3)n2)ccn1
active: Potency [1] 41.8 nM | Potency [2] 37.2 nM | Potency [3] 132 nM | Potency [4] 166 nM | Potency [6] 29.6 nM | Potency [7] 235 nM | Potency [8] 118 nM | Potency [10] 105 nM | Potency [11] 148 nM | Potency [18] 33.2 nM | Potency [12] 132 nM | Potency [13] 46.9 nM | Potency [14] 105 nM | Potency [15] 46.9 nM | Potency [16] 148 nM | Potency [17] 148 nM | Potency [20] 33.2 nM | Potency [19] 41.8 nM
